Nrf2 block: Nrf2 qHTS screen for inhibitors | Potency, µM (series often up to 46 µM), usual class: inhibitors | A549 ARE-Fluc reporter, luciferase luminescence, 18-24 h | 360,000 compounds, 2.1% hits | AID 504444, 2011; note: nearly all actives have a fitted effect of over 60% in size
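A549 ARE_Fluc cells (5000/well, 5% FBS OPTI-MEM) pre-incubated 2 h, then treated with compounds 18-24 h at 37C/5% CO2 in concentration-response. CellTiter-Fluor viability read first; BugLite luciferase luminescence after 15 min at room temperature gives Nrf2 activity.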
ATXN2 expr inh: Primary qHTS for Inhibitors of ATXN expression. HEK-293 ATXN2-luciferase reporter, luminescence, 24 h. Potency, µM (titrated, usually from 57 µM), usual class: inhibitors. 360,000 compounds, 0.72% hits; note: nearly all actives have a fitted effect of over 55% in size
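ATXN2-luciferase reporter cells (luciferase flanked by upstream and downstream ATXN2 gene portions) were treated 24 h at 37 °C with compounds at up to 57 uM. SteadyGlo luminescence gave expression; GF-AFC fluorescence gave viability.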
A549 tox: Nrf2 qHTS screen for inhibitors: counterscreen for cytotoxicity | A549 ARE-Fluc cells, CellTiter-Fluor viability, 18-24 h | Potency, µM (doses to about 46 µM), actives largely listed as inhibitors | 390,000 compounds, 0.16% hits
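A549 ARE_Fluc cells in 5% FBS OPTI-MEM were exposed to compounds in concentration-response for 18-24 h at 37 deg C. Viability was read by CellTiter-Fluor fluorescence (Ex 405/Em 525) after 30 min, before the luciferase read.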
S2 tox: Viability Counterscreen for Primary qHTS for Inhibitors of ATXN expression | S2 cells (HEK-293 line with an ATXN2-luciferase reporter) viability, CellTiter-Fluor protease fluorescence, 24 h | Potency, µM (titrated, usually from 56.7 µM), usual class: cytotoxic | 400,000 compounds, 0.49% hits; note: nearly all actives have a fitted effect of over 40% in size
Nrf2 activator: qHTS of Nrf2 Activators | AID 624171, 2012 | AREc32 ARE-luciferase reporter (MCF7-derived line), luminescence, 24 h | 410,000 compounds, 0.31% hits | Potency, µM (top dose mostly 46.1 µM), most hits filed as activators; note: nearly all actives have a fitted effect of over 65% in size
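ARE activation measured as luciferase luminescence (Steady-Glo, 30 min RT) in AREc32_Fluc cells after 24 hr compound exposure at 37 deg C, 5% CO2; cells seeded overnight at 1000/well in OPTI-MEM, 5% FBS.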
Hits are given with their value; . = inactive; ? = inconclusive; / = no result given; ! = a repeat was not active; [ ] = dose if it differs, or a comment. Compounds with a hit are over-represented: about 2.9% of the library has one in this group of screens. Calls come from the whole dose curve; as a rule, active = well fitted curve in the direction sought with a large enough effect; inconclusive = small, poorly fitted or top-dose-only effect, or another doubt; inactive = no such curve, though single readings can be large; an effect the other way counts as inactive or inconclusive.

SMILES | Nrf2 block | ATXN2 expr inh | A549 tox | S2 tox | Nrf2 activator
CC[C@@]1(O)C(=O)OCc2c1cc1n(c2=O)Cc2c-1nc1ccccc1c2/C=N/OC(C)(C)C | / | 0.0005µM | / | . | /
CCC1CCCCN1CCCNC(=O)c1ccc2c(c1)N(Cc1ccc(Cl)cc1)C(=O)c1ccccc1S2(=O)=O (configuration not stated) | . | 28µM | . | . | .
Cc1cccc(CSc2cccc3cccnc23)c1 | . | ? | . | ? | 22.4µM
Cn1c(N/N=C/c2cccs2)cc(=O)n(C)c1=O | . | . | . | . | 7.9µM
CCn1c2ccccc2c2cc(C3C(C#N)=C(N)Oc4n[nH]c(COC)c43)ccc21 (configuration not stated) | ? | 2.5µM | . | . | .
Cc1ccccc1CNC(=O)c1nn(-c2ccccc2F)nc1CO | . | / | . | / | .
CCOc1ccc(-c2ccc(/C=C3/C(=N)N4C(C)=CSC4=NC3=O)o2)c([N+](=O)[O-])c1 | . | . | . | ? | .
C(=C\c1nc(-c2ccccc2)no1)/c1ccccc1 | ? | . | . | . | 14µM
COc1cccc(/C=N/NC(=O)c2nc(-c3ccccc3)cc(-c3ccccc3)n2)c1O | . | 10µM | . | . | .
O=C(CN1C(=O)c2ccccc2C1=O)NCC1Cc2cccc(-c3ncccn3)c2O1 (configuration not stated) | / | / | / | . | /
Cn1c(=O)c2c(nc(NCc3ccccc3)n2C)n(C)c1=O | . | . | . | . | .
CCCCCCn1c(SCC#N)nc2ccccc2c1=O | . | / | . | / | /
COc1ccc2[nH]c(C(=O)N/N=C/c3ccc(O)cc3O)cc2c1 | 2.3µM | / | . | . | .
CC1(C)CC(=O)C/C(=N\NC(=O)Cc2ccccc2)C1 | ? | . | . | . | .
CNC(=O)c1cc(S(=O)(=O)NCc2ccncc2)ccc1OC | ? | . | . | . | .
CC(C)C1N=C2c3ccccc3N=C(SCC(=O)NCc3ccccc3Cl)N2C1=O (configuration not stated) | / | . | . | . | .
Cc1cc(C)nc(S[C@H]2C[C@@H](C(=O)N3CCN(c4ccccc4F)CC3)N(Cc3ccccc3C(F)(F)F)C2)n1 | / | / | / | . | /
COc1ccccc1N1CCN(C(=O)c2cc3c(=O)oc4ccccc4c3s2)CC1 | .[9.27 µM] | . | . | . | .
Cc1ccc2[nH]ccc(=O)c2c1 | . | . | . | . | .
O=c1[nH]nc(SCCS(=O)(=O)c2ccc(F)cc2)n1-c1ccccc1 | . | . | . | ? | 13µM
CCc1cc2c(NCc3ccco3)ncnc2s1 | ? | ? | . | . | 3.5µM
Oc1c(C(Nc2cccc(C(F)(F)F)c2)c2cccnc2)ccc2cccnc12 (configuration not stated) | . | ? | . | . | .
CCOc1cc(/C=C2/C(=O)ON=C2C)ccc1O | . | . | . | . | .
Cc1cc2c(=O)n(C)c(SCC(=O)Nc3cccc(O)c3)nc2s1 | . | . | . | . | .
CC(C)OCc1cc(CN2CCN(c3ccccc3)CC2)c(O)c2ncccc12 | . | 1.3µM | . | ? | .
SMILES | Nrf2 block | ATXN2 expr inh | A549 tox | S2 tox | Nrf2 activator
O=C(NC1CCCC1)C(c1ccc(F)cc1)N(Cc1ccccc1)C(=O)c1csnn1 (configuration not stated) | . | . | . | . | .
COc1ccc(C2CC(c3cccc(F)c3)=NN2c2ccc(S(N)(=O)=O)cc2)cc1 (configuration not stated) | ? | ? | . | / | .
O=C(OCCOc1cccc(Cl)c1)c1cc(S(=O)(=O)N2CCCCC2)ccc1N1CCOCC1 | 12µM | . | . | . | .
Cc1ccsc1-c1nc(CSCC(=O)N2CCN(c3ccccc3)CC2)c(C)o1 | ? | ? | . | ? | .
CCOc1ccc(NC(=O)c2cc(=O)c3ccc(C)c(C)c3o2)cc1 | ? | . | . | . | .
CC(=O)Oc1ccc(C(=O)Nc2cccc(-c3nnc(-c4ccco4)o3)c2)cc1 | 16.4µM | . | ? | . | .
Cc1ccc(C2(C)CC(C)(C)N(C(=O)CSc3nnc(C)s3)c3ccccc32)cc1 (configuration not stated) | 20.6µM | . | ? | . | .
COc1ccccc1-c1nnc(NC(=O)CCS(=O)(=O)c2ccccc2)o1 | . | . | . | . | ?
Cc1cccc(C)c1N=C1C(=O)Nc2ccccc21 | 18µM | . | . | . | .
Cc1c(C2(O)CCCCC2)[nH]c2cc(C(F)(F)F)ccc12 | ? | ? | . | / | .
C=C(c1ccccc1Cl)[n+]1ccccc1 | 7.31µM | . | ? | . | .
CC(=O)c1c(C)[nH]c(C(=O)OCc2ccc(F)cc2Cl)c1C | 13µM | . | . | . | .
COc1ccc(C2C=C3CN(C(=O)OC(C)(C)C)S(=O)(=O)C3CC2OC(=O)c2cccc(C)c2)cc1 (configuration not stated) | . | / | . | / | /
CCOC(=O)c1c(-c2ccccc2)oc2cc(CN(C)C)c(O)c(CN(C)C)c12 | / | 14.1µM | . | . | .
COc1cc2cc(C(=O)N/N=C/c3ccc(F)cc3)[nH]c2cc1OC | . | . | . | . | .
Cc1oc(-c2ccccc2NC(=O)c2cccnc2)nc1CNC(=O)C1CCCCCN1C (configuration not stated) | / | / | / | . | /
COc1cc(CSc2nnnn2-c2ccc(C)cc2)cc(OC)c1OC | 6.5µM | . | . | . | .
O=C(C1=C[C@H](C2CCCCC2)C[C@H](OCc2ccc(CO)cc2)O1)N1CCN(Cc2ccc3c(c2)OCO3)CC1 | 23.1µM | ? | ? | ? | .
C[C@H](CO)N1C[C@H](C)[C@@H](CN(C)Cc2ccc(Cl)c(Cl)c2)Oc2c(NC(=O)Cc3ccccc3)cccc2C1=O | ? | 28.2µM | . | 14.1µM | .
O=c1c2ccccc2c(-c2ccc(O)cc2)nn1-c1cccc(C(F)(F)F)c1 | 23µM | ? | . | . | .
Clc1ccc2[nH]cc(-c3nnnn3-c3ccc4ccccc4c3)c2c1 | 18µM | ? | . | ? | .
O=C(NNC(=O)C(c1ccccc1)c1ccccc1)c1ccccn1 | 15µM | ? | ? | . | .
CN1N=C(C(=O)N2CCOc3ccc(CN4CCCC(C(=O)c5cccnc5)C4)cc3C2)CCC1=O (configuration not stated) | / | / | / | . | /
Cc1ccc(NS(=O)(=O)c2ccc(-c3ccccc3)cc2)cc1C | ? | / | . | / | /
CC(C)Cc1nc2cc(NS(=O)(=O)N(C)C)cc(C(=O)N3CCc4ccccc4C3)c2n1C | / | / | / | . | /
CCN1CCN(Cc2ccc(NC(=O)c3cc(NC(=O)c4cncc(-c5cccs5)c4)cc(OC)c3)cc2C(F)(F)F)CC1 | . | 25.1µM! | . | 35.5µM | .

Source: PubChem BioAssay (National Center for Advancing Translational Sciences (NCATS))
